dFosB act: mouse delta FosB homodimer activation; purified delta FosB, TAMRA-CDK5 oligo fluorescence polarization; percent of positive-control signal above neutral wells; activation, % at 25 µM; actives 0.99% (n = 340,000); AID 493131;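 active = mean activation above about 17%, with every replicate also reaching it, limit read from the data, passing the limit was not always enough; inconclusive = only one of the two conditions met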
AF4-AF9 inh: inhibitors of human MLL-AF4/AF9 interaction; inhibition, % at 10 µM; AlphaScreen, biotin-AF4 peptide binding to FLAG-AF9; actives 0.47% (n = 350,000); P42568;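 active = every replicate reaching a set inhibition limit, whatever the replicate mean, cut at about 25% in these data; inconclusive = mean inhibition reaches that limit but some replicates miss it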
INS-1E GSIS act: primary screen for activators of insulin secretion dependent on glucose, INS-1E cells, GLuc reporter luminescence; actives 0.61% (n = 370,000); activation, % at 16.6 µM; INS-1E GLuc reporter insulin secretion, 2-3 h;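 active = lowest replicate activation of at least 40%, so every replicate reaches that level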
DENV2 CPE rescue: protects cells from dengue virus 2 cytopathic effect. DENV2-infected cells, cytopathic effect rescue, plate reader. CPE inhibition, % at 9.99 µM. actives 1.7% (n = 350,000). AID 651640; in the data active = CPE inhibition above about 20%, passing the limit was not always enough; inconclusive = no clear call, values can overlap the other calls; tested in BHK-21 cells
RAD54 branch: inhibitors of human RAD54 branch migration | Q92698 | RAD54 Holliday junction branch migration, FAM/BHQ fluorescence | inhibition, % at 10.4 µM | actives 0.14% (n = 360,000) | AID 602329;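 active = mean normalized replicate activity at least 40 and at least half of replicates scoring 40 or more; inconclusive = only one of the two criteria met; inactive = mean below 40 and under half of replicates reaching 40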;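 note: inhibitors cause a drop in the FAM fluorescence signal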
Target sequence (Q92698 whole entry, looked up): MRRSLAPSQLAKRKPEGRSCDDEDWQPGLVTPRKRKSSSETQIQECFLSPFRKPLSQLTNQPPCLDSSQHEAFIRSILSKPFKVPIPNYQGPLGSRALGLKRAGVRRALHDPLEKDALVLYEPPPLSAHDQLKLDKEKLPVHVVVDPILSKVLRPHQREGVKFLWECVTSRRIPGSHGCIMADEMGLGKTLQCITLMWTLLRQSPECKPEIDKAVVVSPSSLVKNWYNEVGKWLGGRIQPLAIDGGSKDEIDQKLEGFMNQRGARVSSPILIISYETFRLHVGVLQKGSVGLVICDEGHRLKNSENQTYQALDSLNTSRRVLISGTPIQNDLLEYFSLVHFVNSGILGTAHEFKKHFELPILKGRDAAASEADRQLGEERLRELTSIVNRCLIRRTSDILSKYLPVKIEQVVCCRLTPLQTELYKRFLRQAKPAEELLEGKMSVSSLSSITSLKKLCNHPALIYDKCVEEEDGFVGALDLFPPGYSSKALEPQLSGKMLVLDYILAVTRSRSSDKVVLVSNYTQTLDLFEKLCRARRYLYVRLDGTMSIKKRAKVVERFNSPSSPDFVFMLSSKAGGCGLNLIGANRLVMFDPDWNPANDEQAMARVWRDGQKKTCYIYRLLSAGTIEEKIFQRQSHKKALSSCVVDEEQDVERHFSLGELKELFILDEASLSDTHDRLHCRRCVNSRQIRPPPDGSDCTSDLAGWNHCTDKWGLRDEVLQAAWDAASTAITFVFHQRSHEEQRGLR
RAD52 anneal inh: inhibitors of human RAD52 DNA annealing. inhibition, % at 18.7 µM. P43351. recombinant RAD52 DNA annealing, FRET fluorescence. actives 0.46% (n = 360,000);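 active = every replicate showing at least 50% inhibition; inconclusive = mean inhibition at least 50% but not in every replicate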
Numbers stand for hits; ! = not active in a repeat. An excerpt weighted towards active compounds, which were near 3.1% of everything screened.

`C[C@@H]1CN([C@H](C)CO)C(=O)c2cc(NC(=O)Cc3cn(C)c4ccccc34)ccc2O[C@H]1CN(C)S(=O)(=O)c1ccc(F)cc1` gave dFosB act inactive, AF4-AF9 inh inactive, INS-1E GSIS act inactive, DENV2 CPE rescue 58!, RAD54 branch inactive and RAD52 anneal inh inactive.
For Nc1nc2c(ncn2[C@@H]2O[C@H](CNCc3ccccc3)[C@@H](O)[C@H]2O)c(=O)[nH]1 the results were AF4-AF9 inh inactive, DENV2 CPE rescue inactive, RAD54 branch inactive and RAD52 anneal inh inactive.
`Cc1cccc(-c2ccc([C@H]3[C@@H](CO)N4CCCCN(C(=O)c5ccncc5)C[C@@H]34)cc2)c1` gave INS-1E GSIS act inactive, DENV2 CPE rescue 51, RAD54 branch inactive and RAD52 anneal inh inactive.
`CO[C@H]1CN(C)C(=O)c2ccc(NC(=O)C3CCOCC3)cc2OC[C@H](C)N(CC2CC2)C[C@H]1C` gave AF4-AF9 inh inactive, INS-1E GSIS act inactive, DENV2 CPE rescue inactive, RAD54 branch inactive and RAD52 anneal inh inactive.
`Cc1ccc(S(=O)(=O)N(C)C[C@@H]2OCCCC[C@@H](C)Oc3ccc(NC(=O)CCCN(C)C)cc3C(=O)N([C@H](C)CO)C[C@@H]2C)cc1` gave AF4-AF9 inh inactive, INS-1E GSIS act inactive, DENV2 CPE rescue inactive, RAD54 branch inactive and RAD52 anneal inh inactive.
CCCC(=O)Nc1ccc2c(c1)OC[C@H](C)NC[C@@H](C)[C@@H](OC)CN(C)C2=O was read as AF4-AF9 inh inactive, INS-1E GSIS act inactive, DENV2 CPE rescue inactive, RAD54 branch inactive and RAD52 anneal inh inactive.
`CCN1CCc2c(sc(NC(=O)Nc3ccc(Cl)c(Cl)c3)c2C(N)=O)C1` gave dFosB act 56.4, AF4-AF9 inh inactive, INS-1E GSIS act inactive, DENV2 CPE rescue inactive, RAD54 branch inactive and RAD52 anneal inh inactive.
Screening COCC#Cc1ccc2c(c1)O[C@H](CN(C)S(C)(=O)=O)[C@@H](C)CN([C@H](C)CO)S2(=O)=O returned AF4-AF9 inh inactive, INS-1E GSIS act inactive, DENV2 CPE rescue inactive, RAD54 branch inactive and RAD52 anneal inh inactive.
CCNC(=O)C[C@H]1CC[C@@H]2[C@H](COC[C@@H](O)CN2C(=O)c2ccccn2)O1 was read as INS-1E GSIS act inactive, DENV2 CPE rescue inactive and RAD54 branch inactive.
`COc1cccc(S(=O)(=O)N[C@@H]2C=C[C@H](CC(=O)NCc3ccc(F)cc3)O[C@@H]2CO)c1` gave AF4-AF9 inh inactive, INS-1E GSIS act inactive, DENV2 CPE rescue 33, RAD54 branch inactive and RAD52 anneal inh inactive.
Cc1ccc(S(=O)(=O)N(C)C[C@@H]2OCCCC[C@@H](C)Oc3ccc(NC(=O)CCCN(C)C)cc3C(=O)N([C@H](C)CO)C[C@H]2C)cc1 was read as AF4-AF9 inh inactive, INS-1E GSIS act inactive, DENV2 CPE rescue inactive, RAD54 branch inactive and RAD52 anneal inh inactive.
`COc1cccc(-c2ccc3n(c2=O)C[C@H]2[C@H](CO)[C@@H](C(=O)NCC4CC4)[C@@H]3N2S(C)(=O)=O)c1` gave INS-1E GSIS act inactive, DENV2 CPE rescue inactive, RAD54 branch inactive and RAD52 anneal inh inactive.
`CN1c2ccc(Br)cc2[C@@H]2[C@@H](CCN2C(=O)C2CCOCC2)[C@H]1CO` gave AF4-AF9 inh inactive, INS-1E GSIS act inactive, DENV2 CPE rescue inactive, RAD54 branch inactive and RAD52 anneal inh inactive.
O=C(C[C@@H]1CC[C@@H]2[C@H](COC[C@@H](O)CN2Cc2ccc(Cl)cc2)O1)NCc1cccc(F)c1 was read as INS-1E GSIS act inactive, DENV2 CPE rescue inactive and RAD54 branch inactive.
Screening CCN(CC)CCCNC(=O)c1cc(-c2ccccc2)c(N2CCCCC2)s1 returned dFosB act inactive, AF4-AF9 inh 29, INS-1E GSIS act inactive, DENV2 CPE rescue inactive, RAD54 branch inactive and RAD52 anneal inh inactive.
Screening CC(C)C#Cc1ccc2c(c1)O[C@@H](CN(C)C(=O)c1cccnc1)[C@H](C)CN([C@H](C)CO)S2(=O)=O returned AF4-AF9 inh inactive, INS-1E GSIS act inactive, DENV2 CPE rescue inactive, RAD54 branch inactive and RAD52 anneal inh inactive.
For C[C@@H]1CN([C@H](C)CO)C(=O)c2cc(NS(=O)(=O)c3ccccc3)ccc2O[C@@H](C)CCCCO[C@@H]1CN(C)C(=O)NC1CCCCC1 the results were AF4-AF9 inh inactive, INS-1E GSIS act inactive, DENV2 CPE rescue 75.5, RAD54 branch inactive and RAD52 anneal inh inactive.
Screening O=C(O)c1ccc(S(=O)(=O)N2CCC3(CC2)CC(=O)c2ccccc2O3)cc1 returned dFosB act inactive, AF4-AF9 inh inactive, INS-1E GSIS act 50, DENV2 CPE rescue inactive, RAD54 branch inactive and RAD52 anneal inh inactive.
COC(=O)C1=C(C)N(Cc2ccccc2C(F)(F)F)C(=NCc2ccc(OC)cc2)NC1c1ccccc1 (stereo not drawn) was read as INS-1E GSIS act inactive, DENV2 CPE rescue 42 and RAD52 anneal inh inactive.
`COc1ccc(-c2nc(CS(=O)CC(=O)NC(C)CCc3ccccc3)c(C)o2)cc1OC` (stereo not drawn) gave dFosB act inactive, AF4-AF9 inh inactive, INS-1E GSIS act 49, DENV2 CPE rescue inactive, RAD54 branch inactive and RAD52 anneal inh inactive.
Screening Cc1ccc(C(=O)OCC(=O)N(C)c2c(N)n(Cc3ccccc3)c(=O)[nH]c2=O)s1 returned dFosB act inactive, AF4-AF9 inh inactive, INS-1E GSIS act inactive, DENV2 CPE rescue 36.3, RAD54 branch inactive and RAD52 anneal inh inactive.
`C[C@@H]1CN([C@@H](C)CO)C(=O)Cc2cc(NC(=O)CCN3CCOCC3)ccc2O[C@H]1CN(C)S(C)(=O)=O` gave AF4-AF9 inh inactive, INS-1E GSIS act inactive, DENV2 CPE rescue inactive, RAD54 branch inactive and RAD52 anneal inh inactive.
For COC(=O)[C@H]1[C@H](CO)[C@H]2Cn3c(ccc(-c4ccccc4)c3=O)[C@H]2N1CC1CCCCC1 the results were AF4-AF9 inh inactive, INS-1E GSIS act inactive, DENV2 CPE rescue 45, RAD54 branch inactive and RAD52 anneal inh inactive.
`Cc1ccc(Cn2c(=S)[nH]c3ccc(N4CCOCC4)cc3c2=O)o1` gave dFosB act inactive.
`O=C(C[C@@H]1CC[C@H]2[C@@H](COC[C@@H](O)CN2C(=O)C2CCCC2)O1)NCc1ccncc1` gave AF4-AF9 inh inactive, INS-1E GSIS act inactive, DENV2 CPE rescue inactive, RAD54 branch inactive and RAD52 anneal inh inactive.
Screening C[C@@H]1CN([C@H](C)CO)C(=O)c2cc(-c3cncnc3)cnc2O[C@H]1CN(C)C(=O)Cc1ccccn1 returned AF4-AF9 inh inactive, INS-1E GSIS act inactive, DENV2 CPE rescue inactive, RAD54 branch inactive and RAD52 anneal inh inactive.
O=C(N[C@@H]1CC[C@@H](CC(=O)N2CCN(c3ccccc3)CC2)O[C@H]1CO)c1ccncc1 was read as AF4-AF9 inh inactive, INS-1E GSIS act inactive, DENV2 CPE rescue 31, RAD54 branch inactive and RAD52 anneal inh inactive.
Screening COC(=O)C1=C(C)N(Cc2ccccc2)C(=NCCN2CCOCC2)N[C@H]1CCc1ccccc1 returned dFosB act inactive, AF4-AF9 inh inactive, INS-1E GSIS act inactive, DENV2 CPE rescue 44, RAD54 branch inactive and RAD52 anneal inh inactive.
Screening C[C@@H]1CN([C@H](C)CO)C(=O)c2cccc(NS(=O)(=O)c3cccs3)c2O[C@H]1CN(C)Cc1ccc(Cl)c(Cl)c1 returned AF4-AF9 inh inactive, INS-1E GSIS act inactive, DENV2 CPE rescue 41, RAD54 branch inactive and RAD52 anneal inh inactive.
